Screens (PubChem)
RORgamma inh: qHTS for inhibitors of ROR gamma transcriptional activity; Drosophila S2 Gal4-RORgamma UAS-luciferase reporter, 20 h; Nuclear receptor ROR-gamma (Mus musculus), P51450; AID 2551, 2010; 5.4% of 310,000 active; Potency, µM (doses to about 53.6 µM), for the others: top-dose activity change, negative = inhibition, most hits filed as inhibitors; note: % is set by controls: 0 for no effect and ±100 for the full control effect; nearly all actives have a fitted effect of over 60% in size
Target sequence (P51450 whole entry, looked up, the tested form may be a part): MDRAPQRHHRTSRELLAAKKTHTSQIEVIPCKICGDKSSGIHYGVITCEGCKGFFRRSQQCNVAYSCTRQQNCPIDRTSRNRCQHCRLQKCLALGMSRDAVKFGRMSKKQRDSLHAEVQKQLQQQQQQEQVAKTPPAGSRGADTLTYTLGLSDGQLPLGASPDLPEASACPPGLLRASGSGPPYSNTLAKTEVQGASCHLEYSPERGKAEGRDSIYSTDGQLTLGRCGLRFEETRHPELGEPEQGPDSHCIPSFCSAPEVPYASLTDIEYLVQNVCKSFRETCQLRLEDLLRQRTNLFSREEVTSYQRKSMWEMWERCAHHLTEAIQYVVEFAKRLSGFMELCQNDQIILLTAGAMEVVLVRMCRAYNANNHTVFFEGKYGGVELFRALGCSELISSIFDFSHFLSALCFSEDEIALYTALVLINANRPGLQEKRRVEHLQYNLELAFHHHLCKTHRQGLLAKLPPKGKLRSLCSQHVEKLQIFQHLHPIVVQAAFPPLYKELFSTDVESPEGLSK
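Compounds are pin-transferred onto Drosophila Schneider cells expressing a copper-inducible Gal4–ROR gamma transactivation domain fusion. After 1 hr, copper sulfate is added to 700 uM final; luciferase is read 20 hr later.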
VP16 counter: VP16 counterscreen qHTS for inhibitors of ROR gamma transcriptional activity; Drosophila S2 Gal4-VP16 UAS-luciferase, luminescence, 20 h; Potency, µM (titrated, usually from 53.6 µM), without a hit: at the highest dose activity, negative = inhibition, most hits filed as inhibitors; 3.5% of 310,000 active;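 note: Gal4-VP16 expression switched on by copper sulfate through the metallothionein promoter; % is set by controls: 0 for no effect and ±100 for the full control effect; nearly all actives have a fitted effect of over 50% in size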
PINK1 expr mod: A Quantitative High throughput Screen to Identify Chemical Modulators of PINK1 Expression | PINK1 immunofluorescence, high-content cytometry, 24 h | AID 624263, 2012 | Potency, µM (doses to about 76.6 µM), inactives show at the highest dose activation (PINK1 increase), usual class: activators | 0.2% of 410,000 active; active = well fitted activation curve with a large enough effect; inconclusive = small, poorly fitted or top-dose-only effect; cell line not stated here; note: % of control where 0% means no effect; nearly all actives have a fitted effect of over 65% in size
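Stable cell line treated 24 h with compounds at 5 concentrations (CCCP controls), then fixed and immunostained for PINK1 plus nuclear and cell stains; PINK1 immunofluorescence quantified by laser-scanning microplate cytometry.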
Sfp inh: qHTS Assay for Inhibitors of Bacillus subtilis Sfp phosphopantetheinyl transferase (PPTase) | Potency, µM, for the others: largest response in the series, negative = inhibition, hits mostly inhibitors | Biochemical Sfp PPTase activity, qHTS | 4'-phosphopantetheinyl transferase ffp (Bacillus subtilis), Q9F4F7 | 3.5% of 310,000 active;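 note: the enzyme is Sfp with the accession as filed and its product quenches rhodamine fluorescence; 0% = enzyme reaction without inhibitor and -100% = no enzyme wells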
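Fluorescence-quenching assay: 15 nM Sfp-PPTase preincubated 15 min at room temperature with compound, then 5 uM rhodamine-CoA and 12.5 uM BHQ-2-labelled YbbR peptide added. Fluorescence (ex 525/em 598 nm) read at start and after 30 min; difference gives rate.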
ClpP mod: qHTS Assay for Activators of ClpP; purified B. subtilis ClpP, FRET peptide cleavage, 20 min; Potency, µM (series often up to 57.5 µM), for the others: at the top dose activity change, negative = active; ATP-dependent Clp protease proteolytic subunit (Bacillus subtilis (strain 168)), P80244; 1.9% of 340,000 active; active = well fitted falling curve with a large enough effect; inconclusive = small, poorly fitted or top-dose-only effect; inactive = no such curve, though single readings can be large or run the other way; note: the source files actives as falling curves though it sought activators and does not explain the sign; nearly all actives have a fitted effect of over 65% in size
Target sequence (P80244 whole entry, looked up): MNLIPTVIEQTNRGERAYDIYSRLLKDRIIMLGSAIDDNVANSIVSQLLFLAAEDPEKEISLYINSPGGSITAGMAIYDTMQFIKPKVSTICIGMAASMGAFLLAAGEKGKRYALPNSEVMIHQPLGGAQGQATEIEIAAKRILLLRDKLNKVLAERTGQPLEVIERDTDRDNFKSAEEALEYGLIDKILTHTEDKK
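FRET quenching reversal measured ClpP activation: 10 microg/mL B. subtilis ClpP at pH 8 with the FRET-FV decapeptide, read at 430 nm after 320 nm excitation. The 20-min minus 0-min signal was scaled between DMSO/no-enzyme wells and ADEP (5.8 microM final).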
Epigenetic reg: Quantitative High-Throughput Screen for Regulators of Epigenetic Control; murine LDR cells, GFP reporter derepression, 30 h; Potency, µM (titrated, usually from 53.9 µM), for the others: at the highest dose GFP activation, actives largely listed as activators; 0.2% of 280,000 active; note: % of control where 0% means no effect; nearly all actives have a fitted effect of over 60% in size
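Readout is the number of GFP-expressing murine LDR cells, counted by cytometry following washing. Cells were treated with compound for 30 h at 37 C; the stably integrated CMV-GFP locus is normally silent.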
* = called active by the depositor; [ ] = another dose, or the depositor's remark. Shown are actives, neighbours in structure and some others; about 8.1% of the full set was active somewhere. Unless noted, calls come from the whole dose curve; as a rule, active = well fitted curve in the direction sought with a large enough effect; inconclusive = small, poorly fitted or top-dose-only effect, or another doubt; inactive = no such curve, though single readings can be large; an effect the other way counts as inactive or inconclusive. Potency is the fitted concentration of half-maximal effect.

`O=C1C2C3C=CC(C4CC34)C2C(=O)N1/N=C/c1ccc(-c2cccc([N+](=O)[O-])c2)o1` (stereo unspecified) gave RORgamma inh -6.0%, VP16 counter -12.6%, PINK1 expr mod 1.0%, Sfp inh -8.0%, ClpP mod 31.6µM* and Epigenetic reg 0.6%.
Screening CCc1cc(=O)oc2c(C)c(OCC(=O)N3CCCc4ccccc43)ccc12 returned RORgamma inh 11.2µM*, VP16 counter inconclusive, PINK1 expr mod -2.1%, Sfp inh 2.3%, ClpP mod inconclusive and Epigenetic reg -1.3%.
O=c1c2sc3ccccc3c2n(Cc2cccc(C(F)(F)F)c2)c(=O)n1-c1ccccc1 was read as PINK1 expr mod 0.4%, ClpP mod 3.5% and Epigenetic reg -1.8%.
For COc1ccc(-c2nnc(SCC(=O)Nc3ccc(F)cc3)s2)cc1 the results were PINK1 expr mod 0.1%, ClpP mod 14.1µM* and Epigenetic reg 1.4%.
`O=C(CN1C(=O)/C(=C/c2cccc(Cl)c2)SC1=S)NC1C=CS(=O)(=O)C1` (stereo unspecified) gave RORgamma inh 12.6µM*, VP16 counter inconclusive, PINK1 expr mod 0.6% and Sfp inh -26.6%.
`O=C(NNc1nc2cc3c(cc2s1)OCO3)c1cccc(F)c1` gave RORgamma inh 4.47µM*, VP16 counter inconclusive, PINK1 expr mod 2.3%, Sfp inh 28.2µM*, ClpP mod 1.0% and Epigenetic reg -4.4%.
For Cc1ccn2c(Nc3ccc4c(c3)OCCO4)c(-c3ccc(Cl)s3)nc2c1 the results were PINK1 expr mod -1.9%, ClpP mod 25.1µM* and Epigenetic reg 11.1%.
`Fc1ccc(C2c3cccn3CCN2C(=S)Nc2cccc(F)c2)cc1` (stereo unspecified) gave RORgamma inh 10µM*, VP16 counter -65.8%, PINK1 expr mod inconclusive, Sfp inh 20.6%, ClpP mod -3.1% and Epigenetic reg -2.2%.
Screening COc1ccccc1Nc1nn2c(=O)c3ccc(C(=O)NCCc4ccccc4)cc3nc2s1 returned PINK1 expr mod 7.4%, ClpP mod -25.6% and Epigenetic reg 7.0%.
For CC(C)C(=O)N(c1ccc2oc(=O)sc2c1)S(=O)(=O)c1cccs1 the results were RORgamma inh -30.9%, VP16 counter -11.0%, PINK1 expr mod 1.1%, Sfp inh inconclusive, ClpP mod 2.9% and Epigenetic reg 1.1%.
Screening CC(C)(C)C1=CC(=Nc2ccccc2N)C=C(C(C)(C)C)C1=O returned RORgamma inh -11.1%, VP16 counter 4.8%, PINK1 expr mod 15.3%, Sfp inh 22.5%, ClpP mod 12.3% and Epigenetic reg 0.0%.
COc1cc(/C=N/NC(=S)NC2CC3C=CC2C3)cc(OC)c1OC (stereo unspecified) was read as RORgamma inh 1.78µM*, VP16 counter 4.47µM*, PINK1 expr mod 0.4%, Sfp inh 3.3% and Epigenetic reg inconclusive.
`Cc1ccc(S(=O)(=O)n2nc(C)c(S(=O)(=O)N3CCC(C)CC3)c2C)cc1` gave PINK1 expr mod 0.8%, ClpP mod 0.5% and Epigenetic reg 0.0%.
For O=[N+]([O-])c1ccc(CSc2nnc(Cc3ccccc3)n2-c2ccc(F)cc2)cc1 the results were RORgamma inh inconclusive, VP16 counter 10µM*, PINK1 expr mod -0.8%, Sfp inh 14.7%, ClpP mod 1.7% and Epigenetic reg 0.0%.
`Cc1ccc(C(c2sc3ncnn3c2O)N2CCC(C)CC2)cc1` (stereo unspecified) gave RORgamma inh -33.2%, VP16 counter 5.1%, PINK1 expr mod 0.8%, Sfp inh 10.2%, ClpP mod -1.5% and Epigenetic reg -1.0%.
`CCc1ccccc1-n1nnc(-c2nsc(NC(=O)c3ccc(C)c(C)c3)n2)c1C` gave PINK1 expr mod 0.3%, ClpP mod inconclusive and Epigenetic reg 1.0%.
Screening CCC(=O)Nc1c(S(=O)(=O)c2ccc(C)cc2)c2nc3ccccc3nc2n1C(C)c1ccccc1 (stereo unspecified) returned RORgamma inh 25.7%, VP16 counter -19.2%, PINK1 expr mod 1.8%, Sfp inh 5.3%, ClpP mod 20µM* and Epigenetic reg 4.4%.
`O=C(NC1=NCCS1)c1cc(-c2cccc(Br)c2)nc2ccccc12` gave RORgamma inh 7.08µM*, VP16 counter inconclusive, PINK1 expr mod 5.8%, Sfp inh -15.6%, ClpP mod -2.3% and Epigenetic reg 1.0%.
`COc1cccc(/C=N/n2c(-c3cc(C)[nH]n3)n[nH]c2=S)c1OC` gave RORgamma inh -5.1%, VP16 counter 0.4%, PINK1 expr mod 4.6%, Sfp inh -29.0%, ClpP mod 2.5% and Epigenetic reg 1.2%.
Screening COC(=O)c1cccc2c1-c1ccccc1/C2=N\NC(N)=O returned RORgamma inh -33.7%, VP16 counter -9.1%, PINK1 expr mod 2.5%, Sfp inh -4.6% and ClpP mod 0.3%.
O=C(O)CCCN1C(=O)/C(=C/c2ccncc2)SC1=S was read as RORgamma inh 8.91µM*, VP16 counter 10µM*, PINK1 expr mod 4.5%, Sfp inh 9.6% and Epigenetic reg -1.7%.
Cc1cccc(OCc2nnc(SCC(=O)N3c4ccccc4CC3C)n2C)c1C (stereo unspecified) was read as RORgamma inh inconclusive, VP16 counter 14.1µM*, PINK1 expr mod 0.2%, Sfp inh -18.3%, ClpP mod 0.9% and Epigenetic reg -1.3%.
Screening Cc1ccc(NC(=S)N(CCCN2CCOCC2)Cc2cccs2)c(C)c1 returned RORgamma inh inconclusive, VP16 counter inconclusive, PINK1 expr mod 1.3%, Sfp inh 25.1µM*, ClpP mod -1.3% and Epigenetic reg 0.9%.
For COc1ccc(NC(=O)CCS(=O)(=O)c2nc(-c3cccs3)cc(C(F)(F)F)n2)cc1OC the results were PINK1 expr mod 0.8%, ClpP mod 16.9% and Epigenetic reg -1.8%.
For Cc1ccc(S(=O)(=O)Nc2nnc(CC(C)(C)C)s2)cc1 the results were RORgamma inh 16.2%, VP16 counter -0.6%, PINK1 expr mod 2.7%, Sfp inh 79.4µM* and ClpP mod 0.1%.
For O=c1oc2ccccc2c(Nc2cccc3cccnc23)c1[N+](=O)[O-] the results were RORgamma inh 11.2µM*, VP16 counter -20.2%[10 µM], PINK1 expr mod 0.3%, Sfp inh -23.8% and Epigenetic reg -1.9%[10.1 µM].
For O=C(O)c1ccc(/C=N/Nc2ncc(Cl)cc2Cl)cc1 the results were RORgamma inh 26.3%, VP16 counter -0.3%, PINK1 expr mod -0.2%, Sfp inh inconclusive and ClpP mod -5.2%.
